Each structure is given as a SMILES string.

The target of the assay is T1, Aspartate--tRNA(Asp/Asn) ligase (Mycobacterium tuberculosis (strain ATCC 25618 / H37Rv)) (UniProt P9WFW3).
T1 sequence (whole entry): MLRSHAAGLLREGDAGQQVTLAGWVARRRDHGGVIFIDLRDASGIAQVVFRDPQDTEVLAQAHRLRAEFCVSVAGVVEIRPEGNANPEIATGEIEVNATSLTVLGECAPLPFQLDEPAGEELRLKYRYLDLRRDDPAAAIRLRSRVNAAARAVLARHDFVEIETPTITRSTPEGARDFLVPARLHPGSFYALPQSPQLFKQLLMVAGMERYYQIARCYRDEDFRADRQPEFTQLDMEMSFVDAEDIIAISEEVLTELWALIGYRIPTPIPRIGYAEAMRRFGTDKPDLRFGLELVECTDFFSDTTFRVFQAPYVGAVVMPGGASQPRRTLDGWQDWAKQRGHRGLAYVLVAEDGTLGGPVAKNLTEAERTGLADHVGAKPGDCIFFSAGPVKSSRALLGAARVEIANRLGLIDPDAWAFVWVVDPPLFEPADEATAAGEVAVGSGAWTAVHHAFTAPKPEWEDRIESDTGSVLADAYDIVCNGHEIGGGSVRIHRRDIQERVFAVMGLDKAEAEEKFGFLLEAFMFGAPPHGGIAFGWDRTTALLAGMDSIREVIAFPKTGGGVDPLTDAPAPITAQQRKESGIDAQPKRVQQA
Kind of assay: Assay for Asp RNA synthetase-1 from Mycobacterium tuberculosis. The class given is functional. Set-up: scale not given: in the data most compounds retested in dose-response had high values. To be noted: 30 µM.
Turning to `Cc1ccc(C(=O)N2Cc3ccccc3C2)cc1N1CCNC1=O`, the Percent Effect was -0.287%.
Under `CCOc1ncccc1CNC(=O)N1CCCC1c1cc(C)no1` (stereo not drawn) stands -2.06%; under `O=C(NCCCn1cccn1)N1CCCC1c1ccncc1` (stereo not drawn), -0.931%.
Turning to `Cc1ccsc1CNC(=O)NC1CCCc2c1cnn2CCO` (stereo not drawn), the Percent Effect was -1.99%.
Under `COCCc1noc(CN(C)C2CCCN(c3ccc(C)nn3)C2)n1` (stereo not drawn) stands 0.172%; under `O=C1CC(c2cccs2)c2cnn(C3CCCC3)c2N1` (stereo not drawn), -1.62%.
Under `O=C(C1CC(=O)N(C2CCCC2)C1)N1CCN(CCn2cccc2)CC1` (stereo not drawn) stands -2.4%; under `CCCC(NC(=O)c1cc(C)ccc1C)c1nnn[nH]1` (stereo not drawn), -2.52%; under `CC(=O)Nc1c(C)cnn1Cc1cc(F)ccc1F`, 2.1%.
Under `Cc1cc(C(=O)NC2CCCN(c3ccccc3)C2=O)on1` (stereo not drawn) stands 0.287%; under `Cc1cc(NC(=O)Cn2cc(C#N)c(=O)c3cc(Br)ccc32)no1`, -2.42%.
With `CC(C)n1ccnc1C1CCCN(c2ccccn2)C1` (stereo not drawn), the Percent Effect is -2.15%.
As for `CCCOCCN1CCC2(CC1)CC(c1ccccc1)C(=O)N2C` (stereo not drawn), the Percent Effect is -5.14%.
For the compound `O=C1O[C@@H]2CN(Cc3cccc(F)c3)C[C@@H]2N1CCCN1CCOCC1`, the Percent Effect was found to be 0.287%.
Then `O=S(=O)(Cc1ccccc1F)NCCCN1CCCCC1`, with 0.172%; and `CCC(=O)NCc1cc(Br)ccc1OC(F)F`, with 0.885%; and `Cc1cc(F)ccc1OC1(C(=O)O)CCN(Cc2cccnc2N)CC1`, with -3.76%.
Regarding `CCS(=O)(=O)N1CCC(c2nnc(CN3CCOCC3)n2C)CC1`, the Percent Effect is -1.39%.

The record behind these values is ChEMBL document CHEMBL3988442, “University of Dundee, Small-Polar-MMV Screening Library” (2021).
